From PubChem BioAssay (Tox21)
Activity calls are given as the source filed them. Where a call stands in place of a potency, no number is given. Calls follow the shape of the dose curve; as a rule, active = well fitted activation curve with a large enough effect in the repeat runs; inconclusive = weak or mixed curves; inactive = flat fitted curve, though single readings scatter.

Assay: A CellTox Green Cytotoxicity Assay to monitor cytotoxicity in HEK293 cells - 0 hour (AID 1224869); also: nearly all actives have a fitted effect of over 50% in size
Conditions: CellTox Green fluorescence; series mostly up to 76.8 µM
Method in brief: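 Real-time, in one plate: 600 HEK293 cells/well with dead-cell DNA dye, pinned compound after 5 h, 37 C incubation over 40 h; viable cells give no appreciable fluorescence.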

Row | SMILES | Potency
1 | C=C(C)[C@@H]1CCC2=CCC[C@@H](C)[C@]2(C)C1 | inactive
2 | Oc1c(I)cc(I)c2cccnc12 | inactive
3 | CN1CCCC(n2nc(Cc3ccc(Cl)cc3)c3ccccc3c2=O)CC1 (stereo not drawn) | inactive
4 | CCC1NC(=O)c2cc(S(N)(=O)=O)c(Cl)cc2N1 (stereo not drawn) | inactive
5 | CCC=CC#N | inactive
6 | C1COC1 | inactive
7 | CCCCCCC(C)(C)C(=O)O | inactive
8 | Cc1cccc(N(C)C(=S)Oc2ccc3c(c2)CCC3)c1 | inactive
9 | O=C1c2ccccc2C(=O)c2c(O)c(O)cc(O)c21 | inactive
10 | CCOC(C)=O | inactive
11 | CCCCC(CC)COP(=O)(O)O (stereo not drawn) | inactive
12 | CCC(C)COC(=O)CC(C)C (stereo not drawn) | inactive
13 | CCCCN(CCCC)C(C(N)=O)c1ccc(OC)cc1 (stereo not drawn) | inactive
14 | Cc1ccco1 | inactive
15 | CCCCCC[C@@H](O)C/C=C\CCCCCCCC(=O)OCC(O)CO (stereo partly drawn) | inactive
16 | O=c1[nH]c2ccc(Cl)cc2o1 | inactive
17 | O=C1Cc2cc(Cl)ccc2N1 | inactive

Row | SMILES | Potency
18 | CCC(C)COC(C)=O (stereo not drawn) | inactive
19 | Nc1nnc(-c2ccc([N+](=O)[O-])o2)o1 | inactive
20 | N#[N+]c1ccc2c(S(=O)(=O)[O-])cccc2c1O | inactive
21 | Cc1cc(O)c(C)c(C)c1O | inactive
22 | Oc1cccc(Nc2ccccc2)c1 | inactive
23 | CC(=O)OCC(=O)NCCCOc1cccc(CN2CCCCC2)c1 | inactive
24 | O=C(/C=C/c1ccccc1)OCCc1ccccc1 | inactive
25 | CC(=O)Nc1ccc(C)cc1C | inactive
26 | COC(=O)c1nc(Cl)c(Cl)nc1N | inactive
27 | NCCNCCO | inactive
28 | Cc1ccc2c(Br)cc(Br)c(O)c2n1 | inactive
29 | O=C(O)C[C@H](NC(=O)OCc1ccccc1)C(=O)O | inactive
30 | O=C(Nc1cccc2c(=O)cc(-c3nn[nH]n3)oc12)c1ccc(OCCCCc2ccccc2)cc1 | inactive
31 | CCOC(=O)c1ccc(I)cc1 | inactive
32 | CC(=O)c1ccc([N+](=O)[O-])cc1 | inactive
33 | Cc1ccc(C(C)(C)O)cc1 | inactive
